Where “and” joins values, the source holds several entries; their conditions need not be identical. Equal values may be shown once. Records with an inconclusive call do not appear. Calls of active or inactive are those of the source. Unless noted, calls come from the whole dose curve; as a rule, active = well fitted curve in the direction sought with a large enough effect in the repeat runs; inconclusive = weak or mixed curves; inactive = no such curve, though single readings can be large; an effect the other way counts as inactive or inconclusive.
Columns and labels:
[1] = qHTS assay to identify small molecule antagonists of the vitamin D receptor (VDR) signaling pathway - cell viability counter screen (AID 743225); note: nearly all actives have a fitted effect of over 50% in size
Summary of the method: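 Compounds were pinned onto VDR-bla HEK 293T cells together with 1-alpha,25-dihydroxyvitamin D3 at 3 nM final. After 16 h at 37C and 5% CO2 plus the reporter readout, cell viability was measured by CellTiter-Glo luminescence (30 min, room temperature).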

[2] = qHTS assay to identify small molecule agonists of the NFkB signaling pathway (AID 1159509; active = well fitted curve in the direction sought with a large enough effect in the signal ratio in the repeat runs, not every such curve was filed as active; the % refers to the signal ratio; note: series mostly up to about 61 µM)
Summary of the method: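 NFkB-bla ME-180 cells with a beta-lactamase reporter under an NF-kB response element were plated overnight, treated with compounds in DMSO for 5 hr at 37 C, then loaded with FRET substrate for 1.5 hr at room temperature.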

[3] = qHTS assay to identify small molecule agonists of the NFkB signaling pathway - cell viability counter screen (AID 1159515; calls by dose curve; note: series mostly up to about 61 µM; nearly all actives have a fitted effect of over 55% in size)
Summary of the method: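 Luminescence from CellTiter-Glo (30 min, room temperature) gives viability, measured in the same wells as the beta-lactamase reporter read. Cells were NFkB-bla ME-180, 2,000 per well, treated 5 hr with compounds.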

[4] = qHTS assay to identify small molecule agonists of the endoplasmic reticulum stress response signaling pathway (AID 1159516; active = well fitted activation curve with a large enough effect in the signal ratio in the repeat runs, not every such curve was filed as active; the % refers to the signal ratio)
Summary of the method: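 Read-out is beta-lactamase cleavage of a FRET substrate (405 nm excitation; 460 and 530 nm emissions) in ESRE-bla HeLa cells after a 5 hr compound exposure at 37 C. Substrate incubation ran 2 hr at room temperature.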

[5] = qHTS assay to identify small molecule agonists of the endoplasmic reticulum stress response signaling pathway - cell viability counter screen (AID 1159517; calls by dose curve;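 note: HeLa cells carrying an ER stress response element beta-lactamase reporter; series mostly up to about 61 µM; nearly all actives have a fitted effect of over 50% in size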)
Summary of the method: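 Cells, HeLa ESRE-bla; density, 1,500/well; dosing, 5 hr at 37 C, 5% CO2; readout, CellTiter-Glo luminescence after 30 min RT.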

[6] = qHTS assay to identify small molecule antagonists of the retinoid-related orphan receptor gamma (ROR-gamma) signaling pathway - cell viability counter screen (AID 1159520); note: nearly all actives have a fitted effect of over 50% in size
Summary of the method: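 Cytotoxicity was read from cellular ATP (CellTiter-Glo luminescence) after 16 hr at 37 C with 1 uM doxycycline induction. The inducer was added 2 hr after compound transfer to Tet-on ROR gamma CHO cells.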

[7] = qHTS assay to identify small molecule agonists of the AP-1 signaling pathway - cell viability counter screen (AID 1159525; calls by dose curve; note: nearly all actives have a fitted effect of over 55% in size)
Summary of the method: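 Luminescent ATP readout (Cell Titer Glo, 30 min RT), normalised to DMSO and tetra n-octyl ammonium bromide controls. Cells were ME-180 AP-1-bla in 0.5% dialyzed FBS Opti-MEM, with a 5 h, 37 °C compound exposure.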

[8] = qHTS assay to identify small molecule agonists of the AP-1 signaling pathway (AID 1159526; calls by dose curve)
[9] = molecular target: Retinoic acid receptor RXR-alpha (Homo sapiens) (UniProt P19793); experiment: qHTS assay to identify small molecule agonists of the RXR signaling pathway (AID 1159527; calls by dose curve; note: nearly all actives have a fitted effect of over 35% in size)
Summary of the method: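 Using 9-cis retinoic acid as the reference agonist, chemicals were tested in HEK 293T cells […] for 16 hr; substrate loading lasted 2 hr at room temperature.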

[10] = qHTS assay to identify small molecule agonists of the RXR signaling pathway - cell viability counter screen (AID 1159529); note: nearly all actives have a fitted effect of over 50% in size; note: potency is the fitted concentration of half-maximal effect
Summary of the method: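 Compounds dissolved in DMSO were pinned onto HEK 293T cells carrying a beta-lactamase reporter under RXR-alpha control and incubated 16 hr. Cytotoxicity was then quantified by CellTiter-Glo luminescence.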

[11] = qHTS assay to identify small molecule antagonists of the retinoid acid receptor (RAR) signaling pathway - cell viability counter screen (AID 1159551); note: nearly all actives have a fitted effect of over 35% in size
Summary of the method: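 Luminescent ATP quantitation (CellTiter-Glo) gave cell viability in C3RL4 cells exposed to test chemicals for 6 h at 37 C alongside 1 uM final retinol.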

[12] = qHTS assay to identify small molecule antagonists of the retinoic acid receptor (RAR) signaling pathway (AID 1159552; note: nearly all actives have a fitted effect of over 50% in size)
Summary of the method: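 Test chemicals and DMSO controls were pin-transferred onto C3RL4 cells a day after seeding; retinol (1 uM final) followed at once. Luminescent reporter output was quantified after 6 hr of co-incubation and 30 min with detection reagent.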

[13] = qHTS assay to identify small molecule agonists of the retinoic acid receptor (RAR) signaling pathway (AID 1159553)
Summary of the method: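 Luminescence from a RARE-driven luciferase reporter in C3RL4 cells served as the read-out, measured after 30 min with detection reagent at room temperature. Compounds in DMSO were applied for 6 hr at 37 C following overnight seeding.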

[14] = molecular target: Nuclear receptor ROR-gamma (Homo sapiens) (UniProt P51449); experiment: qHTS assay to identify small molecule antagonists of the retinoid-related orphan receptor gamma (ROR-gamma) signaling pathway (AID 1159521)
Summary of the method: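 Test compounds were applied to Tet-on RORγ CHO cells 2 h ahead of doxycycline hyclate (1 uM final). Luciferase reporter activity was quantified by luminescence after 16 h at 37 C and 5% CO2.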

Measured: Potency

Chain of Retinoic acid receptor RXR-alpha (Homo sapiens) (P19793 whole entry, looked up): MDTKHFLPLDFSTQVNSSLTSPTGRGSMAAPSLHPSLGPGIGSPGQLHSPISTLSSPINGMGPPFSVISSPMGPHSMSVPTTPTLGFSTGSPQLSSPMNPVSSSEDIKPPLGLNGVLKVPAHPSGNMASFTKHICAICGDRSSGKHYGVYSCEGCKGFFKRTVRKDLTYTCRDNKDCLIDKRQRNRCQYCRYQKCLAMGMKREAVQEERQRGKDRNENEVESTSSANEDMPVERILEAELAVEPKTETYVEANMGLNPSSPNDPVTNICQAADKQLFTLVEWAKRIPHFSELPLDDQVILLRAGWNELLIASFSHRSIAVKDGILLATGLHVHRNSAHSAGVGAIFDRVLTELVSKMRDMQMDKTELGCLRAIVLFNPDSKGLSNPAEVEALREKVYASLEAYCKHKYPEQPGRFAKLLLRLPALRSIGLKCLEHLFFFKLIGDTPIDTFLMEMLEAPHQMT

O=C(Cl)/C=C/C(=O)Cl
not listed: [14]
inactive: all other assays above

Cc1cccc2sc3nncn3c12
not listed: [14]
inactive: all other assays above

O=C(O)C(Cl)Br (stereo not given)
not listed: [1] | [5] | [13]
inactive: all other assays above

BrCC1CO1 (stereo not given)
not listed: [14]
inactive: all other assays above

CCSC(=O)Cl
not listed: [13] | [14]
inactive: all other assays above

O=C(Cl)C(Cl)Cl
not listed: [14]
inactive: all other assays above

COc1ccc2c(C(=O)c3ccc(Cl)cc3)c(C)n(CC(=O)O)c2c1
not listed: [13] | [14]
inactive: all other assays above

O=C(NC(O)C(Cl)(Cl)Cl)NC(O)C(Cl)(Cl)Cl (stereo not given)
not listed: [14]
inactive: all other assays above

CC(Cl)(Cl)Cl
not listed: [13] | [14]
inactive: all other assays above

CN1COCN(Cc2cnc(Cl)s2)/C1=N\[N+](=O)[O-]
not listed: [14]
inactive: all other assays above

CC(C)NCC(O)c1ccc([N+](=O)[O-])cc1 (stereo not given)
not listed: [14]
inactive: all other assays above

CC(C)(C)c1cc(O)ccc1O
active: [10] 21.9 µM and 24.5 µM
not listed: [7] | [8] | [9] | [11] | [14]
inactive: all other assays above

CN(C)CCN(C)C
not listed: [1] | [14]
inactive: all other assays above

COc1ccc(CN2CCNCC2)c(OC)c1OC
not listed: [5] | [13]
inactive: all other assays above

CCCCCCCC(=O)Cl
not listed: [5] | [13] | [14]
inactive: all other assays above

O=C(NC(=O)c1c(F)cccc1F)Nc1cc(Cl)c(F)c(Cl)c1F
not listed: [1] | [5] | [14]
inactive: all other assays above

C=CC=O
not listed: [2]
inactive: all other assays above

C=C1C[C@@H]2[C@H](CC[C@]3(C)C(=O)CC[C@@H]23)[C@@]2(C)C=CC(=O)C=C12
not listed: [5]
inactive: all other assays above

O=C(O)CBr
not listed: [5]
inactive: all other assays above

CCN(CCO)CCn1c(Cc2ccccc2)nc2c1c(=O)n(C)c(=O)n2C
not listed: [5]
inactive: all other assays above

CC(C)(N)Cc1ccc(Cl)cc1
not listed: [5]
inactive: all other assays above

CCN[C@@H](C)Cc1ccccc1
not listed: [5] | [14]
inactive: all other assays above

Reference: PubChem BioAssay (Tox21)
